Data taken from PubChem BioAssay (NCI).
Compounds without any hit were thinned out: in the full panel of roughly 79,000, 15% have a hit. Values without a mark were called inactive. The source made the active and inactive calls. Cut-off read from the data, not from the text of the source: active = growth inhibition above about 70%; inactive = the rest.

Tests used:
[1] = NCI Yeast Anticancer Drug Screen. Data for the rad50 strain (AID 155);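 note: 0% = growth of vehicle-only cultures of the same strain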; settings: S. cerevisiae rad50 strain growth inhibition, hits give high values
In short: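 Growth of the mutant yeast was measured after compound exposure and referenced to vehicle-treated cultures.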

[2] = NCI Yeast Anticancer Drug Screen. Data for the mec2-1 strain (AID 157); settings: S. cerevisiae mec2-1 strain, hits give high values
In short: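 Mutant yeast (mec2-1) grown with compound; growth inhibition relative to vehicle control reported.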

[3] = NCI Yeast Anticancer Drug Screen. Data for the sgs1 mgt1 strain (AID 161);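 note: 0% = growth of cultures given vehicle only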; settings: S. cerevisiae sgs1 mgt1 strain, hits give high values
In short: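 Percent growth inhibition was derived by comparing compound-exposed mutant yeast with vehicle-exposed cultures. The strain carries alterations in DNA damage repair.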

[4] = NCI Yeast Anticancer Drug Screen. Data for the cln2 rad14 strain (AID 165);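 note: 0% = growth equal to vehicle treated cultures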; settings: S. cerevisiae cln2 rad14 strain, hits give high values
In short: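 Readout is yeast growth inhibition versus vehicle-treated controls, using a strain with cln2 and rad14 alterations exposed to compound.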

[5] = NCI Yeast Anticancer Drug Screen. Data for the bub3 strain (AID 167); settings: S. cerevisiae bub3 mutant strain, hits give high values
In short: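 Whole-cell yeast assay. The mutant strain was incubated with compounds, and growth inhibition was determined by comparison with vehicle-treated cells.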

[6] = NCI Yeast Anticancer Drug Screen. Data for the mlh1 rad18 strain (AID 175); settings: S. cerevisiae mlh1 rad18 strain growth inhibition, hits give high values
In short: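 Genetically defined yeast (DNA repair-deficient) exposed to compounds; growth inhibition determined relative to vehicle.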

[7] = at 5.0 µM (retest, dose inferred, filed as 0.5)
[8] = at 50.0 µM (retest, dose inferred, filed as 5.0)

Compound	growth inhibition [1, 7] [%]	growth inhibition [1, 8]	growth inhibition ([1]; at 50.0 µM)	growth inhibition [2, 7] [%]	growth inhibition [2, 8]	growth inhibition ([2]; at 50.0 µM)	growth inhibition [3, 7] [%]	growth inhibition [3, 8]	growth inhibition ([3]; at 50.0 µM)	growth inhibition [4, 7] [%]	growth inhibition [4, 8]	growth inhibition ([4]; at 50.0 µM)	growth inhibition [5, 7] [%]	growth inhibition [5, 8]	growth inhibition ([5]; at 50.0 µM)	growth inhibition [6, 7] [%]	growth inhibition [6, 8]	growth inhibition ([6]; at 50.0 µM)
C1=Cc2ccccc2/C1=C/c1ccccc1	-1	93% (active)	86.3% (active)	-32	89% (active)	60.6%	1	97% (active)	88% (active)	-7	56%	61.8%	-4	95% (active)	96.7% (active)	0	97% (active)	91.2% (active)
CCOC(=O)c1cc(Cc2ccccc2)c(=O)n(C)c1-c1ccccc1	4	75% (active)	72% (active)	-3	83% (active)	3.1%	0	85% (active)	93% (active)	7	46%	-5.4%	5	84% (active)	85.3% (active)	2	86% (active)	50.1%
CCCCN(C(=O)c1ccccc1)C1CCC(=O)c2[nH]c3ccccc3c21 (stereo not given)	-3	1%	85.5% (active)	-15	-28%	89.3% (active)	-7	20%	76% (active)	-13	-1%	83.5% (active)	-18	12%	80.6% (active)	2	-15%	69.5%
CCOC(=O)N/N=C/c1ccc(N(C)CCC#N)cc1	7	6%	-12%	-3	12%	-26.9%	-4	4%	55.2%	37	17%	5.5%	22	15%	1.1%	14	24%	-3.6%
c1ccc2c(c1)ccc1ncccc12	8	70% (active)	81.8% (active)	3	23%	3.15%	0	38%	47.6%	2	10%	-12.2%	6	62%	46.9%	6	43%	64.8%
O=C(CC(=O)c1ccccc1NC1=Cc2ccccc2C(=O)C1=O)C(=O)NC1=C(Cl)C(=O)c2ccccc2C1=O	36	92% (active)	88% (active)	21	82% (active)	86.2% (active)	14	86% (active)	85.7% (active)	16	66%	82.7% (active)	14	94% (active)	84.9% (active)	37	90% (active)	86.2% (active)
CCN(CCO)CC1OC(OC)C2OC(C)(C)OC12 (stereo not given)	-1	83% (active)	10%	0	91% (active)	2.55%	-2	84% (active)	-0.9%	-3	83% (active)	85.8% (active)	-2	89% (active)	24.5%	-1	90% (active)	35.7%
Brc1ccc(N=Nc2ccc(-c3ccc[cH-]3)cc2)cc1.[Fe+2].c1cc[cH-]c1	3	-3%	16.1%	4	1%	6.65%	7	-14%	6.3%	8	11%	5.75%	6	9%	45.4%	-2	1%	14.7%
CCN(CC)c1c(C(=O)/C=C/c2ccc(F)cc2)c(-c2ccccc2)nn(C)c1=O	29	29%	87.9% (active)	2	2%	90.6% (active)	12	12%	70.5% (active)	16	16%	90.3% (active)	-3	-3%	90.3% (active)	1	1%	86.2% (active)
CN=S(=O)(OCCCCOS(=O)(=NC)c1ccccc1)c1ccccc1 (stereo not given)	16	26%	47.6%	9	8%	-2.25%	20	28%	-18.1%	8	10%	-12.4%	11	10%	-29.3%	39	40%	-52.3%
